± gives the standard deviation of the averaged measurements. Over roughly 25,000 sequences, “ln(normalized median fluorescence intensity)” has its median near 8.6; the highest 2% begin near 10. The entries come from a sample that favours the highest values as a whole.

This test concerns PfAP2-EXP AP2 domain (GST-tagged). Put plainly: gcPBM binding intensity (ln(normalized median fluorescence intensity)); higher = stronger DNA binding. A digest of the protocol: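 Binding intensity values are the highest Masliner-normalised natural-log median intensity among replicate spots of either probe orientation. The binding step lasted 1 h in 1× PBS with 1% milk, 0.2 mg/ml BSA, 0.5% salmon testes DNA and 0.03% Triton X-100, using GST-tagged P. falciparum DNA-binding domains expressed in E. coli on an Agilent 4 × 180k array of primer-extended double-stranded 36-bp intergenic genomic probes plus negative controls. Alexa488 anti-GST antibody and a 488 nm scan detected bound protein.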
Turning to “AAATGTTGAAATGATACACACATATATATATATATA [CACACA_site2517]”, the “gcPBM binding intensity (ln)” value was 10.3 ± 0.32.

For the sequence “AGTAGCATATTCTATTGTACATATATATATATATAT [XGTACX_site2980]”, the “gcPBM binding intensity (ln)” value is 10.2 ± 0.56.

On to “GTATTTTTAAATGACACACACATATATAAATATGTA [CACACA_site6880]”, for which the “gcPBM binding intensity (ln)” value is 8.38 ± 0.31.

With “ATGCATATAATTATATGTACATATAAGAAATATATA [XGTACX_site517]”, the “gcPBM binding intensity (ln)” value was determined as 8.71 ± 0.37.

In the case of “ATGATATTATAAAAAAGTACATATGTATATAATTAT [XGTACX_site7652]”, the “gcPBM binding intensity (ln)” value is 8.88 ± 0.45.

“GTTAGCTCGTTCGGAGCACACACATATATATATATA [CACACA_site8595]”: the “gcPBM binding intensity (ln)” value came out at 10.1 ± 0.45.

Turning to “TACAGATATAAACACACACACATATATATATATATA [CACACA_site4846]”, the “gcPBM binding intensity (ln)” value turned out to be 10.2 ± 0.48.

“ACATCTCTTATATATTCACACACATATATATAATTA [CACACA_site8424]”: the “gcPBM binding intensity (ln)” value turned out to be 8.82 ± 0.35.

Regarding “TTTTTTTATTATTAAAGTACTAAAAAATGAAAACTG [XGTACX_site6758]”, the “gcPBM binding intensity (ln)” value came out at 8.26 ± 0.18.

Consider “ATATATTATATAAAGTGTACAAAAAAAATATATAAA [XGTACX_site8065]”, for which the “gcPBM binding intensity (ln)” value came out at 8.91 ± 0.41.

As for “TAAATAATATCTATCACACACGCATATATACATATA [CACACA_site2622]”, the “gcPBM binding intensity (ln)” value is 8.32 ± 0.44.

Turning to “TATTGCCCTTGACACACACACATATAAATAAATATA [CACACA_site7220]”, the “gcPBM binding intensity (ln)” value turned out to be 8.63 ± 0.37.

In the case of “TTATATATTTATAAATGTACATATAATTTTTTTATA [XGTACX_site4696]”, the “gcPBM binding intensity (ln)” value worked out at 8.3 ± 0.32.

On to “TAAAAAATAAGATATACACACATATATATATATATA [CACACA_site2324]”, for which the “gcPBM binding intensity (ln)” value was 10.2 ± 0.42.

On to “AAAGTGGCCATATATTTTTTTTTTTTTTTCCTTATT [CACACA_negctrl_site485]”, for which the “gcPBM binding intensity (ln)” value was found to be 8.11 ± 0.53.

Turning to “TAGATACATACACGCACACACATATATATATATATA [CACACA_site12]”, the “gcPBM binding intensity (ln)” value was 10.2 ± 0.29.

Consider “TACAAAAAAAAATAAAATACATATATATATATATAT [XGTACX_negctrl_site608]”, for which the “gcPBM binding intensity (ln)” value is 10.3 ± 0.18.

With “TATTAATTATATTTATGTACATAATCATATTATTAT [XGTACX_site7938]”, the “gcPBM binding intensity (ln)” value was found to be 8.55 ± 0.35.

“AATATGATATATATATGTACATATATATAATATAAT [XGTACX_site3072]”: the “gcPBM binding intensity (ln)” value was 8.52 ± 0.41.

For “CTATTATAATATTTTACACACCATGTAAGATATATA [CACACA_site7492]”, the “gcPBM binding intensity (ln)” value worked out at 8.46 ± 0.35.

Regarding “TTATATTTTTACAAGAGTACATATATATATATATAT [XGTACX_site5383]”, the “gcPBM binding intensity (ln)” value came to 10.2 ± 0.31.

As for “TACAATTCGTAATACACACACATATATATATATATT [CACACA_site3751]”, the “gcPBM binding intensity (ln)” value was determined as 8.62 ± 0.36.

As for “CATGATATATAAATATGTACATATATATATATATAT [XGTACX_site1760]”, the “gcPBM binding intensity (ln)” value was determined as 10.2 ± 0.23.

“AACTTATTTAAATTCACACATATATAAAATACTTAT [CACACA_site4394]”: the “gcPBM binding intensity (ln)” value came out at 8.38 ± 0.42.

Turning to “TATAAATAAATACATACACACACATACATATATATA [CACACA_site9024]”, the “gcPBM binding intensity (ln)” value was found to be 8.71 ± 0.38.

Consider “ATATATATATATATATGTACTTATTTATATATTTAT [XGTACX_site7811]”, for which the “gcPBM binding intensity (ln)” value worked out at 10.1 ± 0.25.

With “TACACAAATATATATATATATATATATATATATATA [XGTACX_negctrl_site305]”, the “gcPBM binding intensity (ln)” value came out at 10.2 ± 0.14.

On to “TATATTAAATATTACACACATACATTTAGTGTCAAA [CACACA_site1990]”, for which the “gcPBM binding intensity (ln)” value is 8.35 ± 0.37.

“TTACAAATATTATAATGTACCCATTTTTTTTGCCTT [XGTACX_site6612]”: the “gcPBM binding intensity (ln)” value came to 8.47 ± 0.39.

For “TAAAATGTACAGGACGCACACACATATATATATATA [CACACA_site3673]”, the “gcPBM binding intensity (ln)” value is 10.1 ± 0.22.

Take “GTTTGTATGTCCAAATGTACATATGATTTTATGAAA [XGTACX_site6595]”: the “gcPBM binding intensity (ln)” value was determined as 8.72 ± 0.28.

On to “TATATATATTTATAATGTACACATATATGTAAATAT [XGTACX_site3695]”, for which the “gcPBM binding intensity (ln)” value is 8.51 ± 0.2.

With “ATATATATATAATTATATAAAATATATCATATGTTA [XGTACX_negctrl_site47]”, the “gcPBM binding intensity (ln)” value is 9.37 ± 0.14.

As for “TAAAGTTTTTTTTTAACACACACATAATAAAATAAA [CACACA_site8042]”, the “gcPBM binding intensity (ln)” value turned out to be 8.46 ± 0.51.

For the sequence “ATCTATGAAAAAGGTACATGCAATAAAGAAACATAT [TGCATGCA_site805]”, the “gcPBM binding intensity (ln)” value amounted to 9.54 ± 0.45.

As to “TTCTAGAAAACTGATCGTACAAATAAATATAGACAC [XGTACX_site2808]”, the “gcPBM binding intensity (ln)” value amounted to 8.88 ± 0.28.

Take “TATATATATATATAATGTACATAATAATAATACATC [XGTACX_site5587]”: the “gcPBM binding intensity (ln)” value was determined as 9.84 ± 0.26.

Consider “TATAAGTTTATATATACACACATATATATATATATA [CACACA_site3274]”, for which the “gcPBM binding intensity (ln)” value is 10.2 ± 0.34.

“CACAGACACGGACACACACACATATATAATATATAT [CACACA_site4495]”: the “gcPBM binding intensity (ln)” value was 8.84 ± 0.33.

Consider “ATATATATATATATATGTACATATATTTATATTTAT [XGTACX_site6179]”, for which the “gcPBM binding intensity (ln)” value came to 9.99 ± 0.42.

Regarding “TATAAACGTATAATATGTACACACACATATATACAA [XGTACX_site1686]”, the “gcPBM binding intensity (ln)” value came out at 8.43 ± 0.32.

On to “CCAACATATATTATCACACACATATATATATATATA [CACACA_site2016]”, for which the “gcPBM binding intensity (ln)” value is 10.2 ± 0.22.

On to “TCTTATTCAAACGTAAAACGAAGAAGAAAAAAAAAA [CACACA_negctrl_site149]”, for which the “gcPBM binding intensity (ln)” value came to 8.49 ± 0.41.

Consider “ATGGGAATATAATTATGTACATATAAAAATTATAAA [XGTACX_site5336]”, for which the “gcPBM binding intensity (ln)” value stood at 8.62 ± 0.34.

Consider “AAAAAATACATCAAAAGAAACATATATATATATATA [GTGCAC_negctrl_site719]”, for which the “gcPBM binding intensity (ln)” value stood at 10.2 ± 0.67.
